# Reference: ChEMBL document CHEMBL3433997, “St. Jude Leishmania screening dataset” (2016)
# Several values for one entry are separate records, joined by “and”; a condition that tells them apart may be missing. Identical values can stand only once.
# Assays:
# Assay type in all cases: functional
# [1] = molecular target: Solute carrier family 2, facilitated glucose transporter member 1 (Homo sapiens) (UniProt P11166); assay: ST_JUDE_LEISH: Cytotoxicity at 2uM final concentration against transgenic Leishmania Mexicana promastigotes LmGLUT1 that are glucose transport deficient and complemented with the human glucose transporter GLUT1. Activity is measured by DNA content using SYBR green in vitro
# [2] = molecular target: Hexose transporter 1 (Plasmodium falciparum) (UniProt O97467); assay: ST_JUDE_LEISH: Cytotoxicity at 2uM final concentration against transgenic Leishmania Mexicana promastigotes LmPfHT that are glucose transport deficient and complemented with the Plasmodium falciparum hexose transporter. Activity is measured by DNA content using SYBR green in vitro
# [3] = molecular target: Glucose transporter (Leishmania mexicana) (UniProt O61059); assay: ST_JUDE_LEISH: Cytotoxicity at 2uM final concentration against transgenic Leishmania Mexicana promastigotes LmGT2 that are glucose transport deficient and complemented with the L. Mexicana glucose transporter 2. Activity is measured by DNA content using SYBR green in vitro
# Solute carrier family 2, facilitated glucose transporter member 1 (Homo sapiens), sequence (P11166 whole entry): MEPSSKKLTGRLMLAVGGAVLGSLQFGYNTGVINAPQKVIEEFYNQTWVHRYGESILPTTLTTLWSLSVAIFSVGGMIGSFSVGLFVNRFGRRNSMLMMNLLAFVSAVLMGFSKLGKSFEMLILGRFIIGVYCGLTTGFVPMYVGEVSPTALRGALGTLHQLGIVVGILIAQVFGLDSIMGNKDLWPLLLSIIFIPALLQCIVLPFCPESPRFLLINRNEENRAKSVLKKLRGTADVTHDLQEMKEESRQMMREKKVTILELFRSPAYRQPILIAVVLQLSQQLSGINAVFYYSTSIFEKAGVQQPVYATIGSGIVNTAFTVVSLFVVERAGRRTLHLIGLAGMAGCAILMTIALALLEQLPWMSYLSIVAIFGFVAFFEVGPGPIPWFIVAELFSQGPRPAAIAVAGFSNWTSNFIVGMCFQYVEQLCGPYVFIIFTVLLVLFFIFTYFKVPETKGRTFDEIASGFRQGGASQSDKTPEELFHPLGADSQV
Compound,inhibition [1],inhibition [2],inhibition [3]
COc1ccc(C=CC(=O)NC2CCC(CN3CCC(c4c[nH]c5ccccc45)CC3)CC2)cc1 (centres undefined),3.28% and -0.32%,1.24% and -0.89%,-5.37% and -4.75%
CC(Cc1ccc(NC(=O)CCCc2ccccc2)cc1)NCCc1cccc(Cl)c1 (centres undefined),1.2%,0.72%,2.44%
CNCCCCCCOc1ccc(CC(C)NCC(O)c2cccc(C(F)(F)F)c2)cc1 (centres undefined),18.4%,2.66%,1.22%
COCCNCc1ccc(-c2ccc(CN(C(=O)Nc3ccccc3)C3CCN(Cc4ccccc4)CC3)cc2)cc1,7.17%,4.93%,5.08%
CCOC(=O)c1c(C)n(C2CCCCC2)c2cc(Br)c(O)cc12,-0.53%,-0.38%,-0.74%
COC(=O)c1ccc(CC(C)NCC(O)c2cccc(Oc3cccc(C(F)(F)F)c3)c2)cc1 (centres undefined),8.83%,6.86%,6.56%
CC(=O)Nc1ccc(OCCN(CC(F)(F)F)c2ccc(C#N)cc2C(F)(F)F)cc1,2.13%,2.71%,0.98%
CC(C)C[C@H](Nc1ccc(C#N)c2ccccc12)C(=O)N[C@@H]1CCCc2ccccc21,3.96%,1.88%,1.15%
FC(F)(F)c1ccc(NC(=S)N2CCC(CN3CCC(c4c[nH]c5ccccc45)CC3)CC2)cc1,-0.87%,-0.06%,2.98%
O=C(NCC(=O)N1CCC[C@H]1C(=O)O)[C@@H](Cc1ccccc1)NC(=O)[C@@H]1CCCN1C(=O)CCCc1ccc(O)cc1,,-1.36%,-1.68%
Cc1[nH]c2cc(F)ccc2c1C1=CCN(CCCCC2(C)C(=O)Nc3c(F)cccc32)CC1 (centres undefined),3.71%,5.17%,4.44%
O=C(NC1CCC(CN2CCC(c3c[nH]c4ccccc34)CC2)CC1)c1cc2cccc([N+](=O)[O-])c2[nH]1 (centres undefined),-2.16%,2.66%,-0.94%
CCN1CCC2(c3cccc(OC)c3)Cc3nc4ccccc4c(-c4ccccc4)c3CC2C1 (centres undefined),3.21%,1.3%,2.12%
CCCCCCc1cc(O)c2c3c(c(=O)oc2c1)CCN(C)C3,7.26%,4.97%,6.76%
CN(C)c1cccc(NC(=O)NC2N=C(c3ccccc3)c3ccccc3N(CC(=O)N(C)c3ccccc3)C2=O)c1 (centres undefined),6.38%,4.22%,2.42%
COC(C(=O)OCCC1CCCN1C)(c1ccccc1)C1CCCCC1 (centres undefined),11.6%,10.5%,10.5%
NC1=NC2(CCCC2)N(c2ccc(Cl)cc2)C(N)=N1,3.05%,4.23%,3.83%
Cc1ccc(CC(C)NCC(O)c2cccc(C#N)c2)cc1 (centres undefined),9.34%,13.4%,9.79%

Compound,inhibition [1],inhibition [2],inhibition [3]
NC(=O)CN1CC=C(c2c[nH]c3ccc(Br)cc23)CC1,-1.87%,0.93%,0.77%
CC(Cc1ccc(OCCCCOc2ccccc2)cc1)NCCC1CCCN1C (centres undefined),103%,97.7%,103%
CC[C@H]1CN2CCc3cc(OC)c(OC)cc3[C@@H]2C[C@@H]1C[C@H]1NCCc2c1cc(OC)c(OC)c2Br,88%,86.6%,84.7%
CC[C@H]1CN2CC[C@@H]1C[C@H]2[C@H](O)c1cc(N2CCC(C(N)=O)CC2)nc2ccc(OC)cc12,8.84%,7.92%,8.43%
O=C(Nc1cc(C(F)(F)F)cc(C(F)(F)F)c1)c1cc(Cl)ccc1O,7.09%,7.96%,8.03%
CCCCCc1cc(O)c2c(c1)OC(C)(C)CC2C1=CCN(Cc2cccnc2)CC1 (centres undefined),-0.46%,1.05%,0.25%
CNC(=O)c1ccc2[nH]cc(C3CCN(CC4CCN(C(=O)/C=C/c5ccc(Cl)c(Cl)c5)CC4)CC3)c2c1,1.1%,-0.15%,0.08%
C=CCOc1ccccc1CNCC(O)c1cccc(C(F)(F)F)c1 (centres undefined),2.78%,3.47%,2.61%
C#CCOc1ccc(CC(C)NCC(O)c2cccc(C(F)(F)F)c2)cc1 (centres undefined),0.24%,0.36%,0.98%
CC(C)CNCc1ccc(-c2cccc(CN(C(=O)NC3CCCCC3)C3CCN(Cc4ccccc4)CC3)c2)cc1,0.87%,-0.07%,3.1%
O=C(/C=C/c1ccc(Cl)c(Cl)c1)N1CCC(CN2CCC(c3cn(CC(=O)N4CCCCC4)c4ccccc34)CC2)CC1,2.63%,2.05%,-2.07%
Cc1ccc(CC(C)NCC(O)c2cccc(Br)c2)cc1 (centres undefined),1.02%,-0.15%,1.21%
CC(Cc1ccc(OCCOc2ccccc2)cc1)NCC(O)c1cccc(C(F)(F)F)c1 (centres undefined),1.79%,3.83%,4.17%
O=C(NC1CCC(CN2CCC(c3c[nH]c4ccccc34)CC2)CC1)c1csc(-c2ccc(C(F)(F)F)cc2Cl)n1 (centres undefined),10.1%,9.77%,10.2%
Cc1[nH]c2ccccc2c1C1=CCN(CCN2CCOc3c(Br)cccc3C2=O)CC1,1.66%,1.57%,1.55%
CCC1(C)CC(CCNCc2ccccc2O)(c2ccc(F)cc2)CCO1 (centres undefined),0.23%,1.85%,-0.21%
O=C(/C=C/c1c(Cl)cccc1Cl)NC1CCC(CN2C3CCC2CC(c2c[nH]c4ccccc24)C3)CC1 (centres undefined),2.07%,1.89%,-0.2%
